# Experiments:
# Assay in all cases: PBM binding z-score (relative to random genomic background probes); higher = stronger binding; sequences stand for … in GC…GCGATTGACAGCGTAGAATGAAGG
# [1] = tested on: FXR:RXRa (NR concentration 270 nM, RXRa partner concentration 90 nM)
# Outline: (§1)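 Ligand-free nuclear receptor dimers were applied to custom Agilent 4×180K protein-binding microarrays whose double-stranded probes carried direct-repeat seeds, single-nucleotide variants, half-site ablations and random human genomic background sequences in 34-nt variable regions. Incubation lasted 1 h. Binding z-scores were computed against the random background probes from regression-normalized fluorescence.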
# [2] = tested on: LXRa:RXRa (NR concentration 270 nM, RXRa partner concentration 90 nM)
# Outline: as §1
# [3] = tested on: LXRa homodimer (NR concentration 270 nM)
# Outline: as §1
# [4] = tested on: LXRb:RXRa (NR concentration 270 nM, RXRa partner concentration 90 nM)
# Outline: as §1
# [5] = tested on: LXRb homodimer (NR concentration 270 nM)
# Outline: as §1
# [6] = tested on: PPARa:RXRa (NR concentration 270 nM, RXRa partner concentration 90 nM)
# Outline: as §1
# [7] = tested on: PPARg:RXRa (NR concentration 180 nM, RXRa partner concentration 90 nM)
# Outline: as §1
# [8] = tested on: PPARg:RXRa 270nM:90nM, anti-RXR (NR concentration 270 nM, RXRa partner concentration 90 nM)
# Outline: as §1
# [9] = tested on: PPARg:RXRa 30nM:10nM, anti-RXR (NR concentration 30 nM, RXRa partner concentration 10 nM)
# Outline: as §1
# [10] = tested on: PPARg:RXRa 90nM:30nM, anti-RXR (NR concentration 90 nM, RXRa partner concentration 30 nM)
# Outline: as §1
# [11] = tested on: PPARg:RXRa DBDmut IVT, anti-RXR (DBD mutation: RXRa K156A/R161A, NR concentration 270 nM, RXRa partner concentration 90 nM)
# Outline: as §1
# [12] = tested on: PPARg:RXRa IVT, anti-PPARg (NR concentration 270 nM, RXRa partner concentration 90 nM)
# Outline: as §1
# [13] = tested on: PPARg DBDmut:RXRa IVT, anti-PPARg (DBD mutation: PPARg1 K132A/R137A, NR concentration 270 nM, RXRa partner concentration 90 nM)
# Outline: as §1
# [14] = tested on: PPARg DBDmut IVT, anti-PPARg (DBD mutation: PPARg1 K132A/R137A, NR concentration 270 nM)
# Outline: as §1
# [15] = tested on: PPARg homodimer (NR concentration 180 nM)
# Outline: as §1
# [16] = tested on: PXR:RXRa (NR concentration 270 nM, RXRa partner concentration 90 nM)
# Outline: as §1
# [17] = tested on: PXR homodimer (NR concentration 270 nM)
# Outline: as §1
# [18] = tested on: RARa:RXR (NR concentration 270 nM, RXRa partner concentration 90 nM)
# Outline: as §1
# [19] = tested on: RARa homodimer (NR concentration 270 nM)
# Outline: as §1
# [20] = tested on: RARb:RXRa (NR concentration 270 nM, RXRa partner concentration 90 nM)
# Outline: as §1
Sequence,PBM binding z-score [1],PBM binding z-score [2],PBM binding z-score [3],PBM binding z-score [4],PBM binding z-score [5],PBM binding z-score [6],PBM binding z-score [7],PBM binding z-score [8],PBM binding z-score [9],PBM binding z-score [10],PBM binding z-score [11],PBM binding z-score [12],PBM binding z-score [13],PBM binding z-score [14],PBM binding z-score [15],PBM binding z-score [16],PBM binding z-score [17],PBM binding z-score [18],PBM binding z-score [19],PBM binding z-score [20]
CGAACTAGGTCAGAACAAGACAGTGAAGGATGAT,0.848,0.591,-0.0962,0.588,-0.311,3.32,5.7,4.3,2.01,3.41,7.36,7.43,2.55,1.93,1.19,0.244,0.276,0.614,0.172,2.85
CGAACTAGGTCATCCAGGACAGTGTATACATTGA,4.45,2.66,0.861,2.24,0.0566,4.61,7.47,6.1,3.25,5.65,8.32,8.01,2.41,1.17,1.54,2.03,1.29,2.33,0.356,4.02
ATCTCTAGGCAAAGTTCAGTGAAAGATCGATAGA,0.723,1.38,0.839,0.819,0.16,1.95,2.49,3.78,1.93,3.67,0.488,0.697,0.713,0.549,0.889,1.8,1.43,1.02,0.783,2.54
GCTTACGCGTCAAAGGTTATAGCATGAATAGAAT,1.21,1.97,-0.0765,2.18,-0.553,3.38,3.1,3.84,2.28,4.07,-0.0505,0.407,-0.0262,0.00309,1.46,2.22,-0.288,3.3,-0.0243,1.22
CGAACTAGGTCATTGACACGACAGTGAATAGTAA,5.16,3.65,0.689,2.48,0.158,4.67,7.57,6.21,3.95,5.54,7.93,8.44,3.78,3.06,2.25,1.33,0.767,2.2,0.177,3.52
ATACCAAGGTGATCGAGAGGTCGTTGATACTAAC,1.97,1.51,0.71,1.37,0.0291,1.72,0.979,1,0.238,0.545,0.406,1.39,0.441,0.884,1.08,2.91,1.12,2.04,0.692,1.56
CGTCCAAGTTCAAGGTCAGTGAAAGAGACTCGAA,4.93,4.22,1.93,3.18,0.857,4.02,2.06,2.5,0.198,1.24,0.857,1.87,0.331,-0.271,4.01,4.56,3.81,3.81,2.09,4.49
CCTTACTGGTCAAGGTTATAGCACGGGTGGTACG,0.733,0.968,0.49,0.767,0.339,1.43,0.792,1.03,0.301,0.959,0.149,0.857,0.06,0.0641,1.25,1.12,0.519,1.01,0.942,2.02
TCATATAGGTAAACAGGTGAATGTCCGTAAGTTA,0.832,1.18,1.02,0.963,0.0472,2.02,2.31,3.18,3.86,3.58,4.88,4.45,1.34,1.04,1.16,0.702,0.0773,1.09,0.858,0.708
ACTCGGAGGCCAAAGGTCAGAGCTACGCCAGTGA,4.88,4.5,1.02,3.69,0.134,5.63,8.85,7.98,6.53,8.9,1,4.07,0.0532,-0.392,6.38,4.9,-0.00137,6.59,1.38,4.53
CCTACTGGGCCAAAGCTCATTGATTCCAATGCTC,-0.596,-0.522,-0.451,-0.576,-0.796,1.48,2.63,4.26,2.45,3.85,4.44,3.69,-0.419,-0.625,-0.0929,-0.568,-0.291,-0.318,-0.841,-0.251
TCGAGTAGGTTAGTCGGGGCATACAGCCAACATA,0.288,0.232,-0.353,0.458,-0.174,0.913,0.365,0.998,1.25,1.07,2.34,1.89,-0.401,-0.126,-0.0659,0.333,0.0501,0.379,-0.329,0.592
CCGACTGCGGCAAAGGTTACCATACTCAGTACGA,0.819,1.26,0.087,1.73,-0.464,2.59,2.8,4.2,2.28,4.38,0.233,0.732,0.0182,0.245,0.843,1.61,-0.16,2.57,0.118,1.82
ATCGAAAGGTCGACGAGGTGAGTATTCACCGTTT,4.22,3.41,-0.275,2.63,0.0468,4.26,2.45,2.99,1.55,1.94,0.554,2.07,1.07,0.398,0.854,2.94,0.386,3.29,-0.0728,3.91
